Source: PubChem BioAssay AID445 (National Center for Advancing Translational Sciences (NCATS), 2006)
Screen size: about 110,000 compounds; about 40 (0.04%) were called active. About 22% were inconclusive and are not listed. Calls come from the whole dose curve; as a rule, active = well fitted curve in the direction sought with a large enough effect in the signal ratio (not every such curve was filed as active); inconclusive = small, poorly fitted or top-dose-only effect, or a change in a side signal; inactive = flat fitted curve, though single readings scatter; the % refers to the signal ratio. The sample as a whole holds a higher share of actives than the screen did.

experiment: IkB Signaling; conditions: ABC-DLBCL IkBa-CBG/CBR dual luciferase ratio, 4 h; series mostly up to 57.1 µM; IkBa stabilization activation: at the top concentration;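 note: 0% = basal untreated cells and 100% = reference inhibitor full response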
Description: NIH Molecular Libraries Screening Centers Network [MLSCN]
NIH Chemical Genomics Center [NCGC]
Nuclear factor kappa-B (NF-kappa-B) plays an important role in normal B cell development and survival. Diffuse large B cell lymphoma (DLBCL) is the most commonly observed type of non-Hodgkin's lymphoma. Gene expression analysis has identified an activated B cell-like subtype of DLBCL (ABC-DLBCL) which expresses known NF-kappa-B target genes. […] However, targets upstream of IKK have been largely unexplored and so nodes upstream of IKK in the NF-kappa-B pathway remain untested due to the lack of chemical probes.
A cell-sensor assay for I-kappa-B-alpha stabilization was developed with NIH investigator Dr. R. Eric Davis in Dr. Louis M. Staudt's laboratory. The assay uses green (CBG68) and red (CBR) emitting beetle luciferases [Chroma-Glo(TM) developed by Promega Corp.] where the green luciferase is fused to I-kappa-B-alpha and the red luciferase is present in its native state. Both luciferase genes are stably present in the OCI-Ly3 human ABC DLBCL cell line, but their expression is under the control of tetracycline-inducible promoters. Following the addition of doxycycline to induce expression of the luciferases, the green luminescence in control cultures rises only slowly because the CBG fusion partner I-kappa-B-alpha is targeted by IKK activity for rapid degradation. In contrast, green luminescence rises rapidly in the presence of proteasome inhibitors or IKK inhibitors. The rise in red luminescence of CBR is not affected by proteasome or IKK inhibitors, and serves as normalization for cell number and nonspecific effects. Compounds were screened as a concentration-titration series that ranged from 57 uM to 0.7 nM.
NCGC Assay Protocol Summary:
Cells were seeded in 1536-well plates at 5000 cells/3ul in IMDM medium containing 0.5% FBS, w/o phenol red, L-glutamine, 25 mM HEPES, 3 mg/ml sodium bicarbonate. After centrifugation for 1 min. at 1000 rpm, 23 nl of compounds or DMSO were delivered to each well using a pin tool. Then 1ul 80ng/ml doxycycline was dispensed into white solid 1536-well plates and the plates were incubated at 37C/5% C02 in a cell incubator for 4 hrs. Then 4 ul Chroma-Glo luminescent substrate mix (Promega) was added to each well. The plate was incubated at R.T. for 10-15 min. The plates were measured on a ViewLux plate reader for green luminescence (540/20 nm filter) and red luminescence (618/8 nm filter). The green and red luminescent signals were corrected for red and green luminescence filter overlap using previously determined filter calibration constants (determined using the procedure outlined in the Promega Technical Manual). The %Activity was determined from the ratio of corrected green/red luminescent values. Green luminescent and ratio %Activity was determined by normalizing to the difference in signal between basal cells (0% Activity) and cells incubated with 10 uM of the proteasome inhibitor MG-132 (100% Activity). Red luminescent %Activity was normalized to the difference between red luminesence in basal cells (0%Activity) and zero luminescence (-100% Activity).
Concentration-response curves were fitted to the signals arising from the green luminescence (I-kappa-B-alpha-luciferase fusion; IkB-luc) and the red luminescence (unfused luciferase; luc) as well as the calculated ratio. The concentration-effect curves were then classified based on curve quality (r2), response magnitude and degree of measured activity. Compounds were then categorized based on their concentration-response curves for all three datasets (Ikb-luc, luc and ratio).
Keywords: IKK, I-kappa-B, IkB, IkBa, cytotoxicity, luminescence, MLSMR, MLSCN, NIH Roadmap, qHTS, NCGC

IkBa stabilization activation, inactive:
CCC1CN(S(=O)(=O)c2cc(-c3cc(C)no3)ccc2C)c2cc(C)ccc2O1 (stereo not drawn) 0.0798%
Cc1ccccc1OCC(=O)Nc1c(C(=O)Nc2ccccc2F)oc2ccccc12 -0.867%
OCc1cnc(SCc2ccc(F)cc2)n1Cc1ccc(F)cc1 1.24%
Cn1c(=O)oc2cc(S(=O)(=O)CCC(=O)NCCc3ccc(Cl)cc3)ccc21 -1.07%
CCCCNC(=O)c1ccc2c(c1)NC(=O)C(C(C)C)N2 (stereo not drawn) -0.449%
CCCCC(=O)OC1=CN(Cc2ccccc2)S(=O)(=O)c2ccccc21 1.1%
CCOc1ccccc1CNC(=O)c1cnc2c(-c3ccc(OCC)c(OCC)c3)c(C)nn2c1C -1.18%
CCN1CCN(c2ncc3c(n2)CC(c2ccccc2O)CC3=O)CC1 (stereo not drawn) 0.899%
CCc1cc2c(cc3c(=O)n(CC(=O)N4CCN(c5cc(Cl)ccc5C)CC4)ncn32)s1 -1.17%
CC(=O)N1CCCc2cc(S(=O)(=O)Nc3ccc(Cl)cc3F)ccc21 0.612%
COc1ccc(NC(=O)C2CCN(c3ccc(Sc4ccc(C)cc4)nn3)CC2)c(OC)c1 0.374%
Cc1cc(C)c2oc(C(=O)Nc3ccc(S(=O)(=O)N4CCCCCC4)cc3)cc(=O)c2c1 2.05%
CCOC(=O)C1CCN(S(=O)(=O)c2ccc3c(c2)N(C)C(=O)CC(=O)N3C)CC1 0.0845%
CCN(CC)C(=O)CSc1nc2cc3c(cc2c(=O)n1CCCC(=O)NCc1ccc2c(c1)OCO2)OCO3 -2.8%
Cc1ccc(C)c(N2C(=O)N(Cc3c(F)cccc3Cl)c3ccccc3S2(=O)=O)c1 9.61%
CCOC(=O)c1scc(-c2ccc(C)cc2)c1S(=O)(=O)Nc1cc(C)ccc1C 0.745%
COc1ccc(S(=O)(=O)N2CCCCC2)cc1C(=O)NC1CCS(=O)(=O)C1 (stereo not drawn) 1.49%
COC(=O)C1=C(c2ccccc2)c2ccccc2S(=O)(=O)N1CC(=O)Nc1ccccc1C(F)(F)F -1.32%
Fc1ccc(-n2ncc3c(Nc4ccc(Oc5ccccc5)cc4)ncnc32)cc1 -0.511%
O=c1cc(CSc2ncn[nH]2)[nH]c2ccc(F)cc12 0.491%
O=C(CS(=O)(=O)c1cccc2nsnc12)N1CCN(c2cccc(Cl)c2)CC1 0.629%
O=C(CCn1c(=O)c2ccccc2n(Cc2ccc(Cl)cc2)c1=O)NCc1ccc2c(c1)OCO2 -0.548%
CC(=O)Nc1ccc2nc(SCCOc3cc(C)cc(C)c3)sc2c1 -0.0445%
COc1ccc(CNc2nc(-c3ccc(Cl)cc3)cc(C(F)(F)F)n2)cc1 -1.22%
CCCOC(=O)Cc1c(O)c2ccccc2[nH]c1=O 0.442%
Cc1cccc(Cc2c(C)nc3nc(SCc4ccccc4Cl)nn3c2C)c1 2.23%
COc1ccccc1NC(=O)C1=C(C)Nc2ncnn2C1c1sccc1C (stereo not drawn) 0.985%
CCOc1cccc2sc(N3CCN(C(=O)C4CC4)CC3)nc12 -4.76%
CCCNC(=O)C(CC)n1nc(CC)n2c(cc3oc(C)cc32)c1=O (stereo not drawn) -2.46%
COc1ccccc1NC(=O)CN1C(=O)c2ccccc2Sc2ccc(C(=O)N3CCCC3)cc21 12.1%
O=C(NCCCO)C(=O)Nc1c2c(nn1-c1ccccc1)CSC2 -1.36%
Cc1c(-c2nc(-c3ccc4c(c3)OCO4)no2)nnn1-c1ccc(Br)cc1F -3.96%
CC1CCN(S(=O)(=O)c2ccc3c(c2)N(CC(=O)NCc2ccccc2Cl)C(=O)CO3)CC1 2.09%
CCCCOC(=O)CSc1ncnc2sc3c(c12)CCC(C)C3 (stereo not drawn) 3.48%
Cc1ccc(N2CC(C(=O)Nc3ccc(N(C)C)cc3)CC2=O)cc1Cl (stereo not drawn) 1.8%
COc1ccc(-c2nc3c4ccccc4n(CC(=O)Nc4ccc(C(C)=O)cc4)c(=O)n3n2)cc1 -0.837%
Cc1ccc(-c2nc(Cn3c(=O)cc(-c4ccccc4)c4c(C)nn(C)c43)c(C)o2)cc1 -0.408%
CC(C)(C)OC(=O)N1CCC(c2c(C(=O)NCc3ccccn3)cnn2-c2ccc(F)cc2)CC1 0.0918%
CCN1CCN(CCCNC(=O)c2cnn(-c3ccc(C)cc3C)c2C2CCN(C(=O)OC(C)(C)C)CC2)CC1 1.54%
Cc1ccc(S(=O)(=O)n2nc(-c3ccc(Cl)cc3)nc2NCc2ccccc2)cc1 1.79%
CCc1ccccc1NC(=O)c1ccc2nc(CCc3ccccc3)oc2c1 3.24%
Cc1csc2nc(COC(=O)c3ccccc3NC(=O)c3ccccc3Cl)cc(=O)n12 2.09%
COc1ccc(-c2nc3sc(CCNC(=O)C(C)(C)C)c(C)n3n2)cc1 -2.83%
Cn1c(=O)c2c(ncn2CC(=O)Nc2cccc(C(F)(F)F)c2)n(C)c1=O 6.05%
CCN(CCCNC(=O)c1c(C)oc2ncn(CC(C)C)c(=O)c12)Cc1ccccc1 1.93%
CCOc1ccccc1C(=O)NC1(C(F)(F)F)C(=O)Nc2c1c(=O)[nH]c(=O)n2-c1ccc(F)cc1 (stereo not drawn) -1.66%
COc1ccc(-c2nc3nc(C)cc(C)n3c2Nc2c(C)cccc2C)cc1 4.16%
CCOC(=O)c1cccc(NC(=O)Cn2cnc3nc4c(cc3c2=O)CCCC4)c1 4.01%
